About 79,000 compounds went through this panel and 15% of them were active in at least one assay; those are over-represented in the sample as a whole. A number with no mark means an inactive call. Calls of active or inactive are those of the source. Rule as the data show it: active = growth inhibition above about 70%; inactive = the rest.
Experiments:
[1] = NCI Yeast Anticancer Drug Screen. Data for the rad50 strain (AID 155);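 also: 0% = growth of vehicle-only cultures of the same strain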; settings: S. cerevisiae rad50 strain growth inhibition; at 50.0 µM; stronger effect = higher value
Method in brief: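 Cells are treated with compound, grown, and their growth is then scored against vehicle-only cultures of the same repair-deficient yeast strain.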

[2] = NCI Yeast Anticancer Drug Screen. Data for the mec2-1 strain (AID 157); settings: S. cerevisiae mec2-1 strain, at 50.0 µM, stronger effect = higher value
Method in brief: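 Growth inhibition is read against vehicle-treated controls after compound exposure of the mec2-1 yeast strain, which is defective in DNA damage repair or cell cycle control.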

[3] = NCI Yeast Anticancer Drug Screen. Data for the sgs1 mgt1 strain (AID 161);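 also: 0% = growth of cultures given vehicle only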; settings: S. cerevisiae sgs1 mgt1 strain, at 50.0 µM, stronger effect = higher value
Method in brief: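 Yeast cells carrying a defined DNA-repair defect were exposed to test compounds. Growth inhibition was measured relative to vehicle-treated controls.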

[4] = NCI Yeast Anticancer Drug Screen. Data for the cln2 rad14 strain (AID 165);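 also: 0% = growth equal to vehicle treated cultures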; settings: S. cerevisiae cln2 rad14 strain, at 50.0 µM, stronger effect = higher value
Method in brief: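 Growth inhibition, relative to vehicle-treated controls, is the read-out. The test organism is a yeast strain with defined genetic alterations, cln2 rad14.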

[5] = NCI Yeast Anticancer Drug Screen. Data for the bub3 strain (AID 167); settings: S. cerevisiae bub3 mutant strain, at 50.0 µM, stronger effect = higher value
Method in brief: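 Part of a panel of yeast mutants defective in DNA damage repair or cell cycle regulation. Each strain is grown with compound, and inhibition is calculated relative to solvent-treated cultures.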

[6] = NCI Yeast Anticancer Drug Screen. Data for the mlh1 rad18 strain (AID 175); settings: S. cerevisiae mlh1 rad18 strain growth inhibition; at 50.0 µM; stronger effect = higher value
Method in brief: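 Cells of a genetically altered yeast strain, deficient in DNA damage repair, were treated with compound. Their growth was then compared with that of vehicle-treated cultures to give inhibition.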

SMILES	growth inhibition [1]	growth inhibition [2] [%]	growth inhibition [3]	growth inhibition [4] [%]	growth inhibition [5] [%]	growth inhibition [6]
CCC(CC)CC(=O)OC/C(=N\Nc1ccc([N+](=O)[O-])cc1[N+](=O)[O-])c1ccc(-c2ccccc2)cc1	-30.9%	0.15	-2.85%	-33.8	-12.2	-7%
CN(C)C(=O)C1CCC(=O)N1 (configuration not stated)	3.1%	10.6	6.6%	-4.95	10.6	-0.3%
CC(O)(C(=O)O)c1ccccc1O (configuration not stated)	-1.1%	1.7	2.05%	3.3	6.1	6.75%
C[C@H]1CC[C@@]2(OC1)O[C@H]1C[C@H]3[C@@H]4CC[C@@H]5C[C@@H](OC6OC(CO)C(O)C(O)C6OC6OC(CO)C(O)C(O)C6O)CC[C@]5(C)[C@H]4CC[C@]3(C)[C@H]1[C@@H]2C (some centres not stated)	54.2%	68.4	37.8%	19.3	-16.2	90.5% (active)
O=C(O)c1ccc2c(Cl)ccc3c2c1CC3	11.7%	-0.8	9.05%	-32.5	-26.2	21.5%
CC1=NN(c2nc(N)nc(CCl)n2)C(C)(C)C1	-8.1%	-0.1	-6.7%	-4.75	17.1	-77.9%
C=C(NC(C)=O)C(=O)CCC(N)=O	-0.75%	-0.7	-7.5%	1.75	4.75	-53.7%
O=C1c2ccccc2C(=O)N1CC1CO1 (configuration not stated)	2.85%	10.3	0.5%	-7.7	3.4	27.3%
Cn1c(=O)[nH]c2c(c1=O)CCCS2	3.75%	6.4	20.4%	0.65	-19.6	-10.1%
CC(OC1CC(=O)CC2C(=O)C=CC(=O)C12)c1ccccc1 (configuration not stated)	25.1%	21.8	26.3%	20.6	28.4	26.3%
Cc1[nH]c2ccc([N+](=O)[O-])cc2c1C	19.1%	-5.15	32.1%	26.4	25.4	38.4%
CCCCC/C=C/C(CC)(C(=O)OCC)C(=O)OCC	-5.95%	20.9	13.6%	-60	40.9	6.1%
CCCc1cc(-c2ccc(-c3cc(CCC)c(C=O)[nH]3)s2)[nH]c1C=O	-19%	-19.6	-31%	-4.9	-20.1	-46.9%
O=P(OCCCl)(OCCCl)C(c1ccccc1)(c1ccccc1)c1ccccc1	63.4%	35.7	72.6% (active)	36.9	38.5	65.2%
O=C(CC(=O)N1N=C(n2ccc3ccccc32)CC1c1ccccc1)Nc1ccccc1Cl (configuration not stated)	-13.6%	-13.8	-3.5%	29.7	-2.1	5.45%
Nc1ccc(S(=O)c2ccc(N)cc2)cc1	27.9%	-14.1	8.25%	20.8	18.6	33.1%
CCCN=C(NNC(N)=O)C(C)=O	24.9%	7.9	-4.35%	5.55	15.7	-1.45%
O=C(c1ccccc1)C(O)(Cc1ccccc1)c1ccccc1 (configuration not stated)	1.9%	17.2	20.8%	22.8	14.4	12%
CCCCNCC(=O)O[C@]1(CC)C(=O)OCc2c1cc1n(c2=O)Cc2cc3ccccc3nc2-1	78% (active)	66.8	49.5%	28.8	40.2	62.2%
CC(=O)c1ccccn1	-8.7%	-31.4	-13.8%	-7.3	-22.8	-26.6%
CCN(CC)CC(c1ccccc1)C(C)(O)c1ccccc1 (configuration not stated)	-2%	-10.1	-8%	10.9	27.4	-22.4%

SMILES	growth inhibition [1]	growth inhibition [2] [%]	growth inhibition [3]	growth inhibition [4] [%]	growth inhibition [5] [%]	growth inhibition [6]
O=C(Nc1ccc(Br)cc1)Oc1ccc(-c2ccccc2)cc1	28.9%	9.15	4.6%	18.1	41.8	18.4%
O=C1CN(CN2CCOCC2)C(=O)CN1CN1CCOCC1	39.3%	19.1	44%	18.6	36.2	32.9%
O=C1C(Cl)N(c2ccc(Cl)cc2Cl)C1c1c[nH]c2ccccc12 (configuration not stated)	-14.4%	-13.9	-16.7%	3.05	2.95	-20.4%
Cc1cc2nc(-c3ccccn3)c(-c3ccccn3)nc2cc1C	2.05%	-18.9	6.9%	20.1	-7.75	21.4%
O=C(OCC1C2CCC(C2)C1c1ccccc1)c1ccc([N+](=O)[O-])cc1 (configuration not stated)	1.4%	8.5	-2%	-22.7	-2.75	10.5%
ClCc1ccc(-c2ccccc2)cc1	48.8%	16.4	19.7%	26.7	8.7	47%
CN(C)CCNC(=O)c1nc([N+](=O)[O-])cn1C	31.9%	3.55	-2.25%	7.35	20.4	-69.2%
NC1CSc2ccccc2NC1=O (configuration not stated)	20.5%	31.9	7.8%	9.8	22.8	33%
O=c1oc2nc(-c3ccccc3)[nH]c(=O)c2c(O)c1Cc1ccccc1	6.35%	2.75	1.55%	8.7	27.6	26.9%
C#CC(NC(C)(C)CC(C)(C)C)C(C)C (configuration not stated)	31.1%	4.25	0.55%	6.8	4.1	12.2%
CCN(CC)CCCC(C)Nc1nncc2ccccc12 (configuration not stated)	-19.2%	-2.1	2.55%	-17.3	-1.3	-8.95%
Cc1c(-c2ccccc2)c(=O)oc2ccc(Cl)cc12	-34%	-8.5	1.1%	-9.85	-14.9	-15.2%
COc1cc(/C=C2/C(=O)N(c3ccccc3)N=C2C)cc(OC)c1OC	12.6%	-3.4	24.1%	2.5	11.6	17.9%
CCCCCCOCC(=O)OC	10.2%	-9.6	-1.55%	8.35	9.2	-2.85%
COc1ccccc1/C=C/C(=O)c1sc(-c2cccnc2)nc1C	38.5%	17.5	5.3%	17.9	23.9	33.5%
NCCSCc1ccccc1Cl	-10.3%	-27.2	-50.9%	-33.5	-23.6	-0.4%
CC(C)C(=O)Nc1cccc([N+](=O)[O-])c1	-2.1%	-8.75	6.75%	-24.6	-6.85	-7.6%
c1cnc2cccnc2c1	-16.1%	-30.4	-14.7%	-6.15	-8.6	-9.9%
NNC(=O)c1ccc(Cl)cc1Nc1ccccc1	24.9%	47	59%	16.7	-17.2	89% (active)
CCC1(O)C(=O)c2ccccc2N(c2ccccc2)C1=O (configuration not stated)	9.05%	3.7	4%	-5.85	8.3	18.2%
O=C(O)C1(C(=O)O)Cc2ccccc2C1	-15.6%	-12.6	-9.15%	-9.35	9.85	14.8%

Source: PubChem BioAssay (NCI)
